Data as given in the supplement of paper PMC12350171.
Structures can show the parent of a compound that is named as a salt. Values without a mark were called inactive.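 How the source made its calls: active = AUC significantly below DMSO controls by Student t-fit with adjusted P under 0.01; inactive = not significantly reduced.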

System: Haemophilus parainfluenzae
Assay: growth AUC normalised to DMSO control (fraction of control); higher = less growth inhibition, active = hit call of the paper
Conditions: 20 µM
Outline: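 Pathogens passaged twice anaerobically were inoculated at a starting OD578 of 0.01 into pre-reduced mGAM plates with drug at 20 μM and 1% DMSO, sealed with breathable membranes. Haemophilus parainfluenzae medium was supplemented with hemin and NAD. OD578 was read hourly for 24 h, with three biological replicates. Growth-curve AUC was computed by the trapezoidal rule up to the exponential-to-stationary transition and normalised to DMSO controls on the same plate.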

Row | Structure (SMILES) | growth AUC normalised to DMSO control
1 | CCC1(C)CC(=O)NC1=O (stereo not drawn) [Ethosuximide] | 1.06
2 | CC(CN1c2ccccc2Sc2ccccc21)N(C)C (stereo not drawn) [Promethazine hydrochloride] | 0.954
3 | CC(C)(Oc1ccc(Cl)cc1)C(=O)O [Clofibric acid] | 0.908
4 | C[C@@H]1[C@H](O)[C@@H](C)/C=C/C=C/C=C/C=C/C=C/C=C/C=C/[C@H](O[C@@H]2O[C@H](C)[C@@H](O)[C@H](N)[C@@H]2O)C[C@@H]2O[C@](O)(C[C@@H](O)C[C@@H](O)[C@H](O)CC[C@@H](O)C[C@@H](O)CC(=O)O[C@H]1C)C[C@H](O)[C@H]2C(=O)O [Amphotericin B] | 1.09
5 | CC(C(=O)O)c1ccc(N2Cc3ccccc3C2=O)cc1 (stereo not drawn) [Indoprofen] | 1.02
6 | CN(C)CCCN1c2ccccc2CCc2ccccc21 [Imipramine hydrochloride] | 0.923
7 | CN1CCC(=C2c3ccccc3CCc3sccc32)CC1 [Pizotifen malate] | 0.936
8 | CC1CC(OC(=O)c2ccccc2O)CC(C)(C)C1 (stereo not drawn) [Homosalate] | 0.983
9 | O=C(COc1ccc(Cl)cc1)N1CCN(Cc2ccc3c(c2)OCO3)CC1 [Fipexide hydrochloride] | 0.836
10 | NS(=O)(=O)c1cc2c(cc1Cl)N=C(CSCc1ccccc1)NS2(=O)=O [Benzthiazide] | 0.987
11 | CC[C@@]1(O)C(=O)OCc2c1cc1n(c2=O)Cc2cc3c(CN(C)C)c(O)ccc3nc2-1 [Topotecan] | 0.984
12 | CCN1CCC[C@H]1CNC(=O)c1c(OC)ccc(Br)c1OC [Remoxipride hydrochloride] | 1.04
13 | CO[C@@]1(NC(=O)C(C(=O)O)c2ccc(O)cc2)C(=O)N2C(C(=O)O)=C(CSc3nnnn3C)CO[C@@H]21 (stereo partly drawn) [Moxalactam disodium salt] | 0.076 (active)
14 | CC(C)n1c(/C=C/C(O)CC(O)CC(=O)O)c(-c2ccc(F)cc2)c2ccccc21 (stereo not drawn) [Fluvastatin sodium salt] | 1
15 | CC(C)C(=O)c1c(C(C)C)nn2ccccc12 [Ibudilast] | 0.811
16 | CN(C)CCCN1c2ccccc2Sc2ccc(Cl)cc21 [Chlorpromazine hydrochloride] | 0.981
17 | Nc1nc2c(ncn2COCCO)c(=O)[nH]1 [Acyclovir] | 1.01

Row | Structure (SMILES) | growth AUC normalised to DMSO control
18 | O=C(O)Cc1cc(I)c(Oc2ccc(O)c(I)c2)c(I)c1 [Tiratricol] | 0.896
19 | NC[C@@H]1O[C@@H](O[C@H]2[C@H](O)[C@@H](O[C@H]3O[C@H](CO)[C@@H](O)[C@H](N)[C@H]3O)[C@H](N)C[C@@H]2N)[C@@H](O)[C@H](O)[C@H]1O [Kanamycin A sulfate] | 0.976
20 | CC(C[N+](C)(C)C)OC(N)=O (stereo not drawn) [Bethanechol chloride] | 1
21 | CN(c1nccc(=O)[nH]1)C1CCN(c2nc3ccccc3n2Cc2ccc(F)cc2)CC1 [Mizolastine] | 1.11
22 | CC(=O)[C@@]1(O)CC[C@H]2[C@@H]3C[C@H](C)C4=CC(=O)C=C[C@]4(C)[C@@]3(F)[C@@H](O)C[C@@]21C [Fluorometholone] | 1
23 | CCN1CCN(C(=O)N[C@@H](C(=O)N[C@@H]2C(=O)N3[C@@H]2SC(C)(C)[C@@H]3C(=O)O)c2ccccc2)C(=O)C1=O [Piperacillin sodium salt] | 0.0495 (active)
24 | N=C(N)c1ccc(OCCCCCOc2ccc(C(=N)N)cc2)cc1 [Pentamidine isethionate] | 0.946
25 | COc1ccc2c(c1)N(C[C@H](C)CN(C)C)c1ccccc1S2 [Methotrimeprazine maleate salt] | 1.04
26 | COC(=O)Nc1nc2cc(C(=O)c3cccs3)ccc2[nH]1 [Nocodazole] | 1.03
27 | COc1cc(C(=O)OCCCN2CCCN(CCCOC(=O)c3cc(OC)c(OC)c(OC)c3)CC2)cc(OC)c1OC [Dilazep dihydrochloride] | 0.97
28 | NC[C@H]1CC[C@H](C(=O)O)CC1 [Tranexamic acid] | 1.04
29 | N[C@@H](Cc1cc(I)c(Oc2cc(I)c(O)c(I)c2)c(I)c1)C(=O)O [(L) Thyroxine] | 0.96
30 | O=C(Nc1ccc([N+](=O)[O-])cc1Cl)c1cc(Cl)ccc1O [Niclosamide] | 0.046 (active)
31 | Nc1c(Br)cc(Br)cc1CN[C@H]1CC[C@H](O)CC1 [Ambroxol hydrochloride] | 0.988
32 | CN(C)C(=N)NC(=N)N [Metformin hydrochloride] | 1.03
33 | Cc1cc2c(cc1S(N)(=O)=O)S(=O)(=O)CCC2 [Meticrane] | 1.04
